The text below walks through data of publication PMC4552634, “A New Set of Chemical Starting Points with Plasmodium falciparum Transmission-Blocking Potential for Antimalarial Drug Discovery” (PLoS ONE, 2015).

For this test, the system named is P. falciparum stage V gametocytes. Also noted: BacTiter-Glo ATP luminescence viability of purified stage V gametocytes in 384-well plates, per cent inhibition versus DMSO. To be noted: 48 h, 5 µM, inhibitor.

Where two headings read alike, the source gives them in different places. The campaign covered roughly 13,000 compounds. About 3,200 (25%) showed an effect of 50% or more. The list shows a part of the results.

For `O=C1CCCN1CCCNCc1ccc(-c2cccc(-c3nc4ccc(C(F)(F)F)cc4[nH]3)c2)cc1` [TCMDC-132752], the “% Inhibition” value is given as -22.52%.
With `O=C(Nc1ccc(O)c(-c2nc3ccccc3[nH]2)c1)c1ccc([N+](=O)[O-])cc1` [TCMDC-124222], the “% Inhibition” value is on record as -7.746%.
Take `CNC(=O)c1ccccc1Nc1nc(Nc2ccc(N3CCN(C)CC3)nc2)ncc1C` [TCMDC-134123]: the “% Inhibition” value is listed as 57.48%.
The same measure, in the same setting: under `COc1cc2c(cc1OC)C(C(=O)c1ccccc1)=NCC2.Cl` [TCMDC-141993] stands 35.87%; under `CC(C)(C)c1ccc(-c2ccccc2CNC(=O)c2cccc(O)c2)cc1` [TCMDC-136181], 21.07%.
Still for that read-out and setting: under `COc1c(C2CCN(CCCCNC(=O)c3ccc(-c4ccc(C#N)cc4)cc3)CC2)ccc2c1C(C)(C)CCC2(C)C` [TCMDC-135481] stands 92.96%.
Same read-out and setting: for `Cc1cc(Nc2nc(NCc3cccnc3)nc3ccccc23)n[nH]1` [TCMDC-135161] the value was 33.23%; for `CCNc1cc(C(=O)N[C@@H](Cc2ccc(F)c(F)c2)[C@H](O)CNCc2cccc(OC)c2)cc(N2CCCCS2(=O)=O)c1` [TCMDC-135059], -18.05%.
Take `O=C(CCCCCc1ccccc1)NC1CCC(CN2CCC(c3c[nH]c4ccccc34)CC2)CC1` (stereo not drawn) [TCMDC-139952]: the “% Inhibition” value is 95.36%.
Same read-out and setting: for `Cc1nnnn1-c1ccc(C(=O)N2CCC3(CC2)CN(Cc2ccc(Cl)c(Cl)c2)C(=O)O3)cc1` [TCMDC-141691] the value was -63.06%; for `O=C(NC1CC1)c1cnc(N2CCC(Cc3ccccc3)CC2)c(Cl)c1` [TCMDC-134606], 6.713%.
On the same count and under the same terms, under `CCCN(c1ccc(C(F)(F)F)cc1[N+](=O)[O-])S(=O)(=O)C(c1ccccc1)c1ccc(C(F)(F)F)cc1[N+](=O)[O-]` (stereo not drawn) [TCMDC-132114] stands 11.09%; under `Cc1c(F)cc(C(=O)NC2CC2)cc1-c1ccc2c(cnn2S(=O)(=O)c2ccc(F)c(F)c2)c1` [TCMDC-135239], 15.38%.
As for `c1cc(Nc2nc(-c3ccc(-c4csc(Nc5ccncc5)n4)cc3)cs2)ccn1` [TCMDC-139725], the “% Inhibition” value was 127.3%.
On the same count and under the same terms, under `CCOc1cc(CC)ccc1C1CCN(CCN2CCC(NC(=O)c3ccc(-c4ccc(C#N)cc4)cc3)CC2)CC1` [TCMDC-138829] stands 12.51%; under `CC(CN1CCN(C)CC1)C(=O)Nc1cccc(-c2ccc(-c3nc4ccc(F)cc4[nH]3)cc2)c1` (stereo not drawn) [TCMDC-137146], 77.49%; under `NS(=O)(=O)c1ccc(CNc2ccc3ncc(-c4ccc(Cl)cc4)n3n2)cc1` [TCMDC-136686], 45.42%.
The same measure, in the same setting: under `CCCN(CCC)CCCNc1ccc(C(=O)Nc2ccc(C)c(F)c2)cc1[N+](=O)[O-]` [TCMDC-125685] stands 15.23%; under `Cn1nc(-c2ccccc2F)c2cc(C(=O)NC3CCN(Cc4ccccc4)CC3)sc21` [TCMDC-123582], 63.05%.
Still for that read-out and setting: for `FC(F)(F)c1ccc(CNC2CCN(CC3CCCCC3)CC2)cc1` [TCMDC-141661] the value was -50.93%; for `COc1cccc(CNc2ncc(-c3ccsc3)c(-c3nccs3)n2)c1` [TCMDC-125375], 51.63%.
For the molecule `Cc1csc(-c2nonc2NC(=O)COc2ccccc2C(C)C)n1` [TCMDC-125014], the “% Inhibition” value is -9.384%.
Same read-out and setting: for `CC1(C)CC2CC(C)(CN2C(=O)c2cc(C(C)(C)C)nn2Cc2ccccc2)C1` (stereo not drawn) [TCMDC-133777] the value was -28.49%; for `CC(C)N1CCN(c2ccc(OCCCCN3CCN(c4cccc(Cl)c4Cl)CC3)cc2Cl)CC1` [TCMDC-136639], -87.47%.
As for `Cc1nc2ccc3ccc(CNc4ccc(C(=O)N[C@@H](CCC(=O)O)C(=O)O)c(F)c4)cc3c2c(=O)[nH]1` [TCMDC-138112], the “% Inhibition” value is reported as -4.938%.
Still for that read-out and setting: for `Cc1ccc(C2CCN(CCCCNC(=O)c3ccc(-c4ccc(C(F)(F)F)cc4)cc3)CC2)c(O)c1` [TCMDC-138538] the value was 45.11%; for `O=C(/C=C/c1ccc(Cl)c(Cl)c1)NC1CCC(N2CCC(c3c[nH]c4ccccc34)CC2)CC1` (stereo not shown) [TCMDC-139778], -27.83%.
On the same count and under the same terms, for `O=C(NC(=O)c1ccccc1)NC1CCN(c2ccnc3cc(Cl)ccc23)C1` (stereo not drawn) [TCMDC-133403] the value was -14.2%; for `CCn1c(-c2nonc2N)nc2c(-c3cccc(NC(=O)Nc4ccc(Cl)cc4)c3)ncc(OCCCN)c21` [TCMDC-136152], 102.5%.
Still for that read-out and setting: under `Cc1onc(-c2c(Cl)cccc2Cl)c1C(=O)NC1=NC(C)(C)ON1c1ccccc1` [TCMDC-123777] stands -4.951%.
Consider `CC(C)N1CCN(C(=O)c2ccc(CNCCCN3CCN(c4ccccc4C(F)(F)F)CC3)s2)CC1` [TCMDC-136704], for which the “% Inhibition” value came out at 40.48%.
Still for that read-out and setting: for `CCCC(C)Nc1nc(C)cc(N[C@@H](CC(C)C)C(=O)NC2CCCC2)n1` (stereo partly shown) [TCMDC-134895] the value was -73.82%.
Regarding `CCOC(=O)c1ccc(NC(=O)NC2CCN(CCCCCNC(=O)/C=C/c3ccc(Cl)c(Cl)c3)C2)cc1` (stereo not shown) [TCMDC-139526], the “% Inhibition” value was 12.95%.
As for `Cc1ccc(C)c(C=CC(=O)NC2CCC(CN3CCC(c4c[nH]c5ccccc45)CC3)CC2)c1` (stereo not shown) [TCMDC-139904], the “% Inhibition” value (% Inhibition) came to 66.94%.
Still for that read-out and setting: for `Cc1ccc(/C=C/C(=O)NC2CCC(CN3CCC(c4c[nH]c5ccccc45)CC3)CC2)cc1` (stereo not shown) [TCMDC-139717] the value was 80.48%.
As for `Cc1cccc2nc(-c3ccc(-c4ccc(CN5CCN(c6ccc(C#N)cn6)CC5)cc4)s3)[nH]c12.O=C(O)C(F)(F)F` [TCMDC-133116], the “% Inhibition” value came to 1.839%.
Turning to `COc1ccc2c(c1)C(C)(CCCN(C)C)C(=O)N2C` (stereo not shown) [TCMDC-138945], the “% Inhibition” value was found to be 13.31%.
On the same count and under the same terms, for `COc1cc(Nc2nccc(N3CCC(NC(=O)Nc4cc(C)ccc4C)C3)n2)cc(OC)c1OC` (stereo not shown) [TCMDC-133626] the value was -44.43%; for `O=C(/C=C/c1ccc(F)c(C(F)(F)F)c1)N1CCC(CN2CCC(c3c[nH]c4ccccc34)CC2)CC1` [TCMDC-140384], -23.83%; for `CCCC(=O)Nc1ccc(OCCN(Cc2ccccc2OC(F)(F)F)c2ccc(C(F)(F)F)c(C#N)c2)cc1` [TCMDC-132791], 22.95%.
With `COc1ccc(C2=[N+]([O-])c3ccccc3C2=O)cc1` [TCMDC-123940], the “% Inhibition” value turned out to be -13.17%.
Same read-out and setting: for `Cc1cc(NC(=O)[C@@H](Nc2ccc(C#N)c3ccccc23)C2CCCCC2)ccc1F` [TCMDC-136635] the value was -42.79%.
Still for that read-out and setting: under `COc1ccc(NC(=O)C2c3ccccc3C(=O)N(C3CCCC3)C2c2cccs2)cc1` (stereo not drawn) [TCMDC-125287] stands 90.81%.
As to `N#Cc1ccc(N(CC(=O)NCCc2ccccc2)CC2CC2)c2ccccc12` [TCMDC-135574], the “% Inhibition” value was -1.825%.
In the case of `CC(CCCCCC(=O)Nc1ccc(CC(C)NCCc2cccc(Cl)c2)cc1)NCCc1cccc(Cl)c1` (stereo not shown) [TCMDC-139800], the “% Inhibition” value was 109.3%.
On the same count and under the same terms, under `NCc1ccc(-c2cccc(CNC3CCN(Cc4ccccc4)CC3)c2)cc1` [TCMDC-140478] stands 84.33%.
Same read-out and setting: for `CN1CCN(c2ccnc3ccc(NC(=O)Nc4ccc(Cl)c(Cl)c4)cc23)CC1` [TCMDC-139321] the value was 12.28%.
Same read-out and setting: under `Cc1cc(N(C)C)nc(Nc2ccc(NC(=O)COc3ccccc3)cc2)n1` [TCMDC-124975] stands -15.54%.
Turning to `Cc1ccc(C)c(C=CC(=O)NC2CCC(CN3CCC(c4c[nH]c5ccccc45)CC3)CC2)c1` (stereo not shown) [TCMDC-139916], the “% Inhibition” value (% Inhibition) is recorded as -2.713%.
Still for that read-out and setting: under `Cc1ccc(/C=C/C(=O)NC2CCC(CN3CCC(c4c[nH]c5ccccc45)CC3)CC2)cc1` (stereo not shown) [TCMDC-139702] stands 110%.
Turning to `Nc1ncnc2cc(-c3cccc(NC(=O)Nc4ccccc4)c3)sc12` [TCMDC-135255], the “% Inhibition” value is -37.99%.
On to `CO/C(=C\C=C\c1cc2cc(Cl)c(Cl)cc2[nH]1)C(=O)NC1CCN(CCCc2ccccc2)CC1` [TCMDC-139657], for which the “% Inhibition” value turned out to be 70.65%.
Consider `Cc1ccc(/C=C/C(=O)NC2CCC(CN3CCC(c4c[nH]c5ccccc45)CC3)CC2)cc1C` (stereo not shown) [TCMDC-139760], for which, under “% Inhibition”, the “% Inhibition” value is 36.59%.
For the molecule `Nc1nc(N)c2c(ccc3c2ccn3CCCF)n1` [TCMDC-138623], the “% Inhibition” value is given as 32.47%.
In the case of `Cc1ccc(-n2nc(-c3ccccc3)c3cc(C(=O)NCCN)sc32)cc1` [TCMDC-124776], the “% Inhibition” value amounted to 110.1%.
The same measure, in the same setting: under `Cc1cccc2[nH]c(-c3ccc(-c4ccc(CN5CCN(CCN6CCOCC6)CC5)cc4)cc3)nc12` [TCMDC-133931] stands 6.93%; under `Cc1nc(N)nc(N)c1-c1cc(Cl)c(Cl)c(Cl)c1` [TCMDC-137398], 11.14%.
On the same count and under the same terms, under `CC1CCN(CC[C@H]2CCCN2S(=O)(=O)c2cccc(NC(=O)Nc3ccc(C(F)(F)F)cc3)c2)CC1` [TCMDC-141021] stands -52.23%; under `O=C(Nc1ccsc1C(=O)NC1CCCCC1)c1ccc(F)cc1` [TCMDC-123789], -7.21%; under `CS(=O)(=O)Nc1ccc(-c2cnc3[nH]cc(-c4ccc(C(=O)O)cc4)c3c2)cc1` [TCMDC-136306], 30.86%.
The same measure, in the same setting: for `COc1cc(-c2cc3cc(Cl)c(Cl)cc3[nH]2)ccc1C(=O)NCCC1CCCN1C` (stereo not shown) [TCMDC-141287] the value was -25.11%; for `Cc1cccc2nc(-c3cccc(-c4ccc(CNCc5cnn(-c6ccccc6)n5)cc4)c3)[nH]c12.O=C(O)C(F)(F)F` [TCMDC-132965], -15.5%; for `O=C(Nc1cccc(CN2CCCN(Cc3ccccc3)CC2)c1)c1ccc(-c2ccccc2)cc1` [TCMDC-134589], -25.71%.
As for `Nc1c2nc(-c3c(F)cccc3Cl)[nH]c(=O)c2nc(=O)n1-c1ccccc1` [TCMDC-124052], the “% Inhibition” value is 4.598%.
